This excerpt belongs to a sample that is enriched for hits.
IDE exosite FP – exo-site inhibitors of human insulin-degrading enzyme; 6.3% of 17,000 active; z-score at 20 µM; purified IDE, FL-6b probe fluorescence polarization; stronger effect = lower value; P14735;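 active means z-score of -3 or lower, meaning strong loss of probe binding signal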;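 further: His-tagged human IDE residues 42-1019 made in E. coli with 30 nM FL-6b probe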
Target sequence (P14735 42-1019 limits assumed): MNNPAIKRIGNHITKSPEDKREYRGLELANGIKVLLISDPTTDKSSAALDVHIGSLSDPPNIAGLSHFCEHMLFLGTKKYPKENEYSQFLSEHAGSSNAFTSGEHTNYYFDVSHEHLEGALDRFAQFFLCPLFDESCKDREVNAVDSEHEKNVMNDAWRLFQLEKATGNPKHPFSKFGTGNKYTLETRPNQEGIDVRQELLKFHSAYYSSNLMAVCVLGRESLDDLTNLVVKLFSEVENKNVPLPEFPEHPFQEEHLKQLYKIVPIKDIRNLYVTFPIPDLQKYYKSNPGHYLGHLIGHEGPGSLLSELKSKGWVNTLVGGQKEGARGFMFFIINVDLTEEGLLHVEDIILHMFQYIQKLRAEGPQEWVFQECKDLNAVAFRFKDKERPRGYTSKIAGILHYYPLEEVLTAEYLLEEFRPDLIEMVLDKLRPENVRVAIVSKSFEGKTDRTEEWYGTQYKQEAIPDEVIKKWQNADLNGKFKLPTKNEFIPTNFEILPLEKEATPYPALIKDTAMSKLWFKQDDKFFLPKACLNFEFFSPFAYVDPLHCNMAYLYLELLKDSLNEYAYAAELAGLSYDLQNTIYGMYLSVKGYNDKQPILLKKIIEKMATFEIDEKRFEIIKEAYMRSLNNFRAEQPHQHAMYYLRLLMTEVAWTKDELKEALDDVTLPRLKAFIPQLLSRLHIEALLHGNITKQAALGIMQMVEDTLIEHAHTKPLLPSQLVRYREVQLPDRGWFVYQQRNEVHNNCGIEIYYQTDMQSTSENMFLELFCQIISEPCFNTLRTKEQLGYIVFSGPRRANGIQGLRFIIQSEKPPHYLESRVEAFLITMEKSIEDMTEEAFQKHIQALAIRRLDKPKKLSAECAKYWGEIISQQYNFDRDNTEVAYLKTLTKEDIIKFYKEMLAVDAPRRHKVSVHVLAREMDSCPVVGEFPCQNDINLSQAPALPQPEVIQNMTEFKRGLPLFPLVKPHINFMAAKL
* marks the source's active call; other numbers are inactive results.

SMILES | IDE exosite FP
O=S(=O)(Cc1ccccc1)N1CCCCN2[C@H](CO)[C@H](c3ccc(-c4ccc(F)cc4)cc3)[C@H]2C1 | 3.32
O=C(C[C@@H]1CC[C@H]2[C@@H](COC[C@H](O)CN2C(=O)c2ccccc2F)O1)NCc1ccc(Cl)c(Cl)c1 | 0.248
N#C[C@@H]1[C@H](c2ccccc2-c2ccccc2)[C@H](CO)N1C(=O)Cc1cccnc1 | 5.33
O=C(Nc1ccccc1F)N1[C@@H]2CNC[C@H]1C2c1ccc(-c2ccncc2)cc1 (stereo partly drawn) | 1.78
CC(C)CC#Cc1ccc([C@@H]2[C@H](CO)N3C(=O)CN(C(=O)NC(C)C)C[C@@H]23)cc1 | 3.79
O=C(CN1CCOCC1)N1[C@@H](CO)[C@@H]2c3ccccc3NC[C@@H]21 | 2.47
O=C(CC1CC1)N1CC(=O)N2[C@@H](CO)[C@@H](c3ccc(C#Cc4cccc(F)c4)cc3)[C@@H]2C1 | -0.608
COCC(=O)N1CCCCN2[C@@H](CO)[C@@H](c3ccc(C#Cc4cccnc4)cc3)[C@@H]2C1 | 2.21
O=C(c1cccc(F)c1)N1CCCCN2[C@@H](CO)[C@H](c3ccc(/C=C/c4ccccc4)cc3)[C@@H]2C1 | 0.0221
Cc1ccccc1-c1ccc([C@H]2[C@@H](CO)N3CCCCN(C(=O)NC4CCCC4)C[C@@H]23)cc1 | -19.3*
Cn1cnc(S(=O)(=O)N[C@@H]2CC[C@H](CC(=O)NCC3CCCCC3)O[C@H]2CO)c1 | -1.1
COc1cccc(C#Cc2ccc([C@H]3[C@@H](CO)N4C(=O)CN(C(=O)Cc5cccnc5)C[C@@H]34)cc2)c1 | -1.64
CCC(=O)N1CC(=O)N2[C@H](CO)[C@@H](c3ccc(-c4ccc(C#N)cc4)cc3)[C@@H]2C1 | -0.885
CN1CCCCN2[C@@H](CO)[C@H](c3ccc(C#Cc4ccccc4F)cc3)[C@@H]2C1 | -4.4*
COc1cccc(S(=O)(=O)N2[C@@H]3CNC[C@H]2C3c2ccc(-c3ccccc3C)cc2)c1 (stereo partly drawn) | -5.31*
O=C(Nc1cccc(F)c1)N1CC(=O)N2[C@H](CO)[C@@H](c3ccc(-c4ccccc4)cc3)[C@H]2C1 | 0.802
Cc1ccc(-c2ccc([C@@H]3[C@H]4CN(C(=O)c5ccncc5)CC(=O)N4[C@H]3CO)cc2)cc1 | -4.38*
O=C(NCC[C@H]1CC[C@@H](NC(=O)c2ccncc2)[C@H](CO)O1)Nc1ccc(Cl)cc1 | 2.56
C[C@@H]1CN([C@@H](C)CO)C(=O)c2cc(NC(=O)Nc3ccccc3)ccc2O[C@@H](C)CCCCO[C@@H]1CN(C)C(=O)Nc1ccccc1 | 0.66
COc1ccc([C@@H]2CC=CC[C@H](C)Oc3ccccc3C(=O)N(C)[C@@H](Cc3ccccc3)C(=O)N2)c(OC)c1 (mixture of isomers) | -0.12
O=C(C[C@@H]1C=C[C@@H](NC(=O)Cc2ccccn2)[C@H](CO)O1)NCCc1ccncc1 | 0.25
O=C(NC[C@H]1[C@@H](c2ccccc2)[C@H](CO)N1C(=O)C1CC1)NC1CCCC1 | 3.12
COc1cccc(C(=O)Nc2ccc3c(c2)C(=O)N(C)[C@H]2CC[C@@H](CC(=O)N[C@@H](C)c4ccccc4)O[C@@H]2CO3)c1 | -6.99*
C[C@H](CO)N1C[C@H](C)[C@@H](CN(C)C(=O)Nc2ccc(C(F)(F)F)cc2)Oc2ncc(C3=CCCC3)cc2C1=O | -1.7
OC[C@H]1[C@@H](c2ccc(/C=C/c3ccccc3)cc2)[C@H]2CN(Cc3ccncc3)CCCCN21 | -5.74*
SMILES | IDE exosite FP
O=C(c1cccc(F)c1)N1CC(=O)N2[C@H](CO)[C@H](c3ccc(C4=CCCC4)cc3)[C@@H]2C1 | 5.04
C/C=C/c1ccc(C2[C@H]3CNC[C@@H]2N3S(=O)(=O)c2cn(C)cn2)cc1 (stereo partly drawn) | 3.9
O=C(c1cccnc1)N1CC(=O)N2[C@H](C1)[C@@H](c1ccc(-c3ccccc3F)cc1)[C@@H]2CO | -2.73
N#C[C@@H]1[C@H](c2ccc(C#CC3CCCC3)cc2)[C@@H](CO)N1S(=O)(=O)c1ccccc1 | 2.41
CCCNC(=O)N1CC(=O)N2[C@@H](CO)[C@@H](c3ccc(C#Cc4ccc(F)cc4)cc3)[C@@H]2C1 | 2.09
O=C(Cc1cccnc1)N1CC(=O)N2[C@H](CO)[C@H](c3ccc(C4=CCCC4)cc3)[C@@H]2C1 | 0.892
CN(C)C(=O)C[C@@H]1CC[C@H]2[C@@H](COC[C@H](O)CN2C(=O)C2CCOCC2)O1 | 0.856
OC[C@H]1[C@@H](c2ccc(C#Cc3ccccc3F)cc2)[C@@H]2CN(CC3CCOCC3)CCCCN12 | -2.85
N#C[C@@H]1[C@H](c2ccccc2-c2cccc(F)c2)[C@H](CO)N1C(=O)C1CCC1 | 2.89
Cc1cccc(-c2ccc([C@H]3[C@H]4CN(S(=O)(=O)c5cn(C)cn5)CCCCN4[C@H]3CO)cc2)c1 | 1.4
CO[C@H]1CN(C)C(=O)c2cc(NC(=O)c3cnccn3)ccc2OC[C@H](C)NC[C@H]1C | -0.0121
O=C(Nc1cccc(F)c1)N1CC(=O)N2[C@H](CO)[C@@H](c3ccc(-c4ccccc4)cc3)[C@@H]2C1 | -2.7
CO[C@H](CN(C)CC1CCOCC1)[C@H](C)CN(C(=O)Nc1ccc(F)cc1)[C@H](C)CO | 1.38
Fc1cccc(CN2[C@@H]3CNC[C@H]2C3c2ccc(-c3cccnc3)cc2)c1 (stereo partly drawn) | 3.14
